# PubChem BioAssay
# The list shows a part of the results. Activity calls are given as the source filed them.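 How the source made its calls, unless noted: active means substances whose mean melting-temperature shift, as a percentage of the reference inhibitor's shift, reaches about 5.3% (limit read from the data); inactive means the rest.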
# What was measured:
# [1] = Brca1-Bard1 BiLC signal decrease – luminescence, single concentration, counter-screen for Mdm2/MdmX interaction inhibitor project, confirmation (AID 504668; call rule not given here); conditions: Brca1/Bard1 bimolecular luciferase complementation counterscreen, at 8 µM, stronger effect = higher value
# [2] = NFkB reporter suppression in cystic fibrosis bronchial cells – cell-based, uHTS hits, panel, cytotoxicity readout, dose response (AID 624344); conditions: CF bronchial epithelial cells, PAF-induced NFkB reporter inhibition, with PAF, run 1; at 79 µM (top of the series) unless noted
# [3] = as above; conditions: CF bronchial epithelial cells, PAF-induced NFkB reporter inhibition, with PAF, run 2; at 79 µM (top of the series) unless noted
# [4] = HIF-2a driven luciferase blockers, single dose – luminescence, 786-0 RCC cells, confirmation (AID 651580;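 active means mean inhibition across four replicates of at least 40 percent at the single tested concentration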); conditions: HIF-2a luciferase reporter luminescence, overnight, at 18.8 µM, stronger effect = higher value
# [5] = HIF-1a luciferase reporter signal reduction – MiaPaCa-2 cells, single concentration, counter-screen for HIF-2a inhibitor project, confirmation (AID 651589;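 active means mean inhibition of the reporter signal across four replicates at the single tested dose of 50% or more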); conditions: MiaPaCa-2 HIF-1a luciferase reporter, desferoxamine, overnight; at 18.8 µM; stronger effect = higher value
# [6] = target: Carboxy-terminal domain RNA polymerase II polypeptide A small phosphatase 1 (Homo sapiens) (UniProt Q9GZU7); test: SCP1 melting temperature change from compounds – biophysical, differential scanning fluorimetry, orthogonal assay for Scp-1 inhibitor project, confirmation (AID 540329); conditions: Recombinant SCP1, Sypro Orange thermal shift Tm; at 40 µM; stronger effect = higher value;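 further: 0% = Tm of DMSO wells and 100% = Tm with sodium orthovanadate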
# [7] = target: Tumor necrosis factor receptor superfamily member 10B (Homo sapiens) (UniProt O14763); test: viability loss of caspase-8 NB7 cells with TRAIL – with/without TRAIL, luminescence panel, confirmation (AID 651596; in the data active means activity above about 50%); conditions: NB7 neuroblastoma + caspase-8, TRAIL sensitization, NB7 Caspase-8, with TRAIL, mean of runs, at 10 µM, stronger effect = higher value
# [8] = as above; conditions: NB7 neuroblastoma + caspase-8, without TRAIL, NB7 Caspase-8, without TRAIL, mean of runs, at 10 µM
# [9] = target: Tumor necrosis factor receptor superfamily member 10B (Homo sapiens) (UniProt O14763); test: compound enhancement of TRAIL-induced cell killing – NB7 cells plus caspase-8, luminescence, panel, dose response (AID 652002); conditions: NB7 neuroblastoma +caspase-8, TRAIL sensitization, luminescence viability, NB7+Caspase-8, with TRAIL, run 1; at 12.5 µM (top of the series)
# [10] = target: Tumor necrosis factor receptor superfamily member 10B (Homo sapiens) (UniProt O14763); test: as above; conditions: NB7 neuroblastoma +caspase-8, TRAIL sensitization, luminescence viability, NB7+Caspase-8, with TRAIL, run 2; at 12.5 µM (top of the series)
# [11] = as above; conditions: NB7 neuroblastoma +caspase-8, no TRAIL, compound-alone cytotoxicity counter-screen, luminescence viability, NB7+Caspase-8, run 1; at 12.5 µM (top of the series) unless noted
# [12] = as above; conditions: NB7 neuroblastoma +caspase-8, no TRAIL, compound-alone cytotoxicity counter-screen, luminescence viability, NB7+Caspase-8, run 2; at 12.5 µM (top of the series) unless noted
# Sequence of Tumor necrosis factor receptor superfamily member 10B (Homo sapiens) (O14763 whole entry, looked up): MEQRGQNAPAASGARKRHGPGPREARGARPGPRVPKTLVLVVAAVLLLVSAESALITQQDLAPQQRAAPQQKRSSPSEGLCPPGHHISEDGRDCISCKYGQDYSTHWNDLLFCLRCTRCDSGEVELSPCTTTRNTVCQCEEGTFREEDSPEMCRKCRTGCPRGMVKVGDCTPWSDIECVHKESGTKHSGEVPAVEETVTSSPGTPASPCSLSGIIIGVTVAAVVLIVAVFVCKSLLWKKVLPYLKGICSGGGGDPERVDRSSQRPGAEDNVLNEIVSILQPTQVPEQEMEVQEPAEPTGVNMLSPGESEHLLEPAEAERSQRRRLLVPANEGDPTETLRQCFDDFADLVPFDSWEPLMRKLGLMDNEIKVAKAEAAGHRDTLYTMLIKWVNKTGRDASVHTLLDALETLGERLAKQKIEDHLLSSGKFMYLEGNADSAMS
# Sequence of Carboxy-terminal domain RNA polymerase II polypeptide A small phosphatase 1 (Homo sapiens) (Q9GZU7 76-261 limits assumed): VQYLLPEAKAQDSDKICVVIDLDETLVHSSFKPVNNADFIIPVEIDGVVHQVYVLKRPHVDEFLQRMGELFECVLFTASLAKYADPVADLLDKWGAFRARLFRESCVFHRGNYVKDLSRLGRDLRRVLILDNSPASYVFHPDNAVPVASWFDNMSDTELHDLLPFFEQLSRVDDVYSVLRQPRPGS
smiles,measurement,setting,value
CCN1CCN(Cc2ccc(NC(=O)c3ccc(C)c(NC(=O)C(=O)c4c[nH]c5ccccc45)c3)cc2C(F)(F)F)CC1,inhibition,[1],30.8% (active)
same,inhibition,[2],103%
same,inhibition,[3],112%
Cc1c(C=O)c(C=O)c(C)n1Cc1ccccc1,inhibition,[1],30.8% (active)
same,inhibition,[2],118%
same,inhibition,[3],103%
CC(C)Nc1ncnc2ccc(Br)cc12,inhibition,[1],24.8% (active)
same,inhibition,[2],118%
same,inhibition,[3],104%
Cc1ccc(N(Cc2cc(=O)[nH]c3ccccc23)C(=O)CCl)cc1,inhibition,[4],76.7% (active)
same,inhibition,[5],107% (active)
Cc1ccc(-c2nn(C(C)(C)C)c3ncnc(N)c23)cc1,inhibition,[4],70.1% (active)
same,inhibition,[5],93.8% (active)
COc1ccc(S(=O)(=O)c2c[nH]c(=S)[nH]c2=O)cc1Cl,thermal shift relative to vanadate control,[6],13.1% (active)
CCOC(=O)c1sc(NC(=O)c2cc(-c3ccccc3C)nc3ccccc23)c(C#N)c1C,inhibition,[1],32.4% (active)
same,activity,[7],54.4%
same,activity,[8],40.4%
same,"activity, % sensitization",[9],16.7%
same,"activity, % sensitization",[10],-4.14%
same,"activity, % sensitization",[11],4.11%
same,"activity, % sensitization",[12],-11.3%
Cc1nn(-c2cc(Cl)ccc2N)c(=O)c2ccccc12,thermal shift relative to vanadate control,[6],-6.02% (inactive)
Cc1ccc(CCCOC(=O)C[N+]2(C)CCCC2)cc1,thermal shift relative to vanadate control,[6],-9.83% (inactive)
CCCCCc1cc(=O)oc2c(C(CCN(CC)CC)c3cc(OC)c(OC)c(OC)c3)c(OC)cc(OC)c12 (centres undefined),inhibition,[1],32% (active)
same,activity,[7],52.9%
same,activity,[8],54.7%
same,"activity, % sensitization",[9],-8.61%
same,"activity, % sensitization",[10],49.1%
same,"activity, % sensitization",[11],-1%
same,"activity, % sensitization",[12],3.69%
O=C(Nc1cccnc1)c1cc2cc(Br)ccc2oc1=O,thermal shift relative to vanadate control,[6],0.88% (inactive)
CO/N=C(\C(=O)N[C@@H]1C(=O)N2C(C(=O)O)=C(COC(C)=O)CS[C@H]12)c1csc(N)n1 (stereo in doubt),thermal shift relative to vanadate control,[6],-5.16% (inactive)
ON=C1/C(=N\O)CC2(C/C1=N/O)OCCO2,thermal shift relative to vanadate control,[6],4.94% (inactive)
O=S(=O)(Nc1ccccc1Cl)c1cccc2nsnc12,thermal shift relative to vanadate control,[6],-16.9% (inactive)
CC[n+]1c(C)n(-c2ccccc2)c2ccc(NC(C)=O)cc21,thermal shift relative to vanadate control,[6],-13.8% (inactive)
O=C(COC(=O)c1ccccc1O)NCc1ccco1,thermal shift relative to vanadate control,[6],-13.8% (inactive)
N#Cc1ccccc1CN1C(=O)S/C(=C/c2cccn2-c2cccc(C(=O)O)c2)C1=O,thermal shift relative to vanadate control,[6],1.96% (inactive)
CNS(=O)(=O)c1cccc(C(=O)OCC(=O)N2c3ccccc3NC(=O)C2(C)C)c1,thermal shift relative to vanadate control,[6],0.5% (inactive)
Cn1ncc2c(O/N=C(\N)c3ccc(C(F)(F)F)cc3)ncnc21,inhibition,[1],24.2% (active)
same,activity,[7],98.8%
same,activity,[8],98.8%
Cc1ccc(Cc2nnc(SCC(=O)Nc3ccc(C)cc3C)[nH]c2=O)cc1,thermal shift relative to vanadate control,[6],4.55% (inactive)
O=C(NNC(=O)c1ccc2ccccc2c1)c1ccc(Cl)cc1,thermal shift relative to vanadate control,[6],-19.4% (inactive)
Cc1nnc(SCC(=O)Nc2ccc(S(=O)(=O)Nc3ccc(Cl)nn3)cc2)s1,thermal shift relative to vanadate control,[6],3.43% (inactive)
Cc1oc2c(C)c3oc(=O)c(CC(=O)N[C@@H](CC(C)C)C(=O)N[C@@H](Cc4ccccc4)C(=O)O)c(C)c3cc2c1C,thermal shift relative to vanadate control,[6],-12.3% (inactive)
C[C@H](CO)N1C[C@H](C)[C@H](CN(C)C(=O)Nc2ccc(C(F)(F)F)cc2)Oc2c(NC(=O)c3ccncc3)cccc2C1=O,thermal shift relative to vanadate control,[6],1.36% (inactive)
O=C(CCl)N(C/C=C/c1ccccc1)c1ccc2c(c1)OCCO2,inhibition,[1],26.4% (active)
same,activity,[7],97.8%
same,activity,[8],94%
Cc1ccc(C(=O)NNC(=O)c2cc3cc4ccccc4nc3s2)cc1,thermal shift relative to vanadate control,[6],-10.9% (inactive)
O=C1NN(c2ccccc2)C(=O)/C1=C/c1ccc(-c2cccc(C(=O)O)c2)o1,thermal shift relative to vanadate control,[6],14.3% (active)
CCCCCN1CC(O)=C(c2nc(-c3ccc(Cl)cc3)cs2)C1=N,thermal shift relative to vanadate control,[6],-7.73% (inactive)
CCOC(=O)C1=C(C)c2ccccc2OC1(C)C(=O)OCC (centres undefined),thermal shift relative to vanadate control,[6],-2.89% (inactive)
COCCCn1c(Cc2csc(Nc3cccc(Cl)c3)n2)nnc1SCC(=O)OC1CCCCC1,thermal shift relative to vanadate control,[6],-0.65% (inactive)
